In PubChem BioAssay AID1347170 (National Center for Advancing Translational Sciences (NCATS), 2019):
Results filed as inconclusive are left out. Unmarked numbers belong to inactive results. Calls of active or inactive are those of the source. Calls follow the shape of the dose curve; as a rule, active = well fitted cell-killing curve with a large enough effect; inconclusive = small, poorly fitted or top-dose-only effect, or another doubt; inactive = flat fitted curve, though single readings scatter.

Assay: Vero cells viability counterscreen for qRT-PCR qHTS assay of selected Zika virus inhibitors
Conditions: CellTiter-Glo ATP luminescence, 24 h; series mostly up to 41.8 µM; activity change, negative = cytotoxicity: at the top concentration
Outline: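 Vero cells in DMEM + 4% FBS were attached overnight, then treated with compounds for 24 h. Viability was measured by CellTiter-Glo ATP luminescence after 30 min at 37 °C.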

Compound | activity change, negative = cytotoxicity | Potency
Cc1ccn(-c2cc(Cl)ccc2[C@@H](Oc2cc(-c3ccc(C[C@H](N)C(=O)O)cc3)nc(N)n2)C(F)(F)F)n1 | -1.61% | –
COc1cc(/C=C(\C#N)C(=O)Nc2nnc(C(F)(F)F)s2)ccc1OCc1ccc(C(F)(F)F)cc1C(F)(F)F | 3.82% | –
COc1cccc(-n2nc(C(=O)O)cc2-c2ccc(C3CCCCC3)c(Cl)c2)c1 | -0.0617% [at 31.5 µM] | –
O=C(O)C1(Cc2cccc(Nc3nccs3)n2)CCC(Oc2cccc(Cl)c2F)CC1 (stereo not drawn) | -0.248% | –
CCOC(=O)c1ccc(N2C(=O)c3n[nH]c(-c4cccs4)c3C2c2ccc(Cl)cc2Cl)cc1 (stereo not drawn) | – | 25.1 µM (active)
CCOC(=O)c1ccc(N2C(=O)c3n[nH]c(-c4cccs4)c3C2c2ccc(C(C)(C)C)cc2)cc1 (stereo not drawn) | -6.72% [at 31.5 µM] | –
CCOc1ccc(-c2cc(NC(=O)c3c(F)cccc3F)c(C(=O)O)s2)cc1 | 1.74% | –
CCCCCCCOc1cc2c(cc1/C(C)=C/c1ccc(C(=O)O)cc1)C(C)(C)CCS2(=O)=O | -9.56% [at 31.5 µM] | –
Cc1ccc2[nH]c(=O)c(C3=NN(C(=O)CCC(=O)O)C(c4ccc(Br)cc4)C3)c(-c3ccccc3)c2c1 (stereo not drawn) | 5.86% [at 31.5 µM] | –
CN(C)[C@@H]1C(=O)C(C(N)=O)=C(O)[C@@]2(O)C(=O)C3=C(O)c4c(O)cccc4C[C@H]3C[C@@H]12 | -8.19% | –
COc1ccccc1-c1cccc(-c2c(O)c3cc(C#N)c(Cl)cc3[nH]c2=O)c1 | 2.73% | –
CC(C)c1ccc2c(c1)c(SC(C)(C)C)c(CC(C)(C)C(=O)O)n2Cc1ccc(Cl)cc1 | – | 15.8 µM (active)
COc1ccc(NS(=O)(=O)c2ccc(NS(=O)(=O)c3ccc4c(c3)OCCO4)cc2)cc1 | -23.1% | –
Oc1cccc(-c2c3nc(c(-c4cccc(O)c4)c4ccc([nH]4)c(-c4cccc(O)c4)c4nc(c(-c5cccc(O)c5)c5ccc2[nH]5)CC4)C=C3)c1 | 13.5% [at 31.5 µM] | –
CN(Cc1ccc(C(=O)O)cc1)c1ccc(OCc2c(-c3c(Cl)cccc3Cl)noc2C2CC2)nc1C(F)(F)F | 13.2% | –
O=C(O)CC1CCC(c2ccc(-c3ccc(Nc4ccc(C(F)(F)F)nc4)cn3)cc2)CC1 (stereo not drawn) | 1.67% [at 31.5 µM] | –
CCc1oc2ccccc2c1C(=O)c1cc(Br)c(O)c(Br)c1 | -18% | –

Compound | activity change, negative = cytotoxicity | Potency
Cc1nc(C2CCCCC2)c(-c2ccc(S(N)(=O)=O)c(F)c2)o1 | 1.12% | –
COc1cc(/C=C/c2ccccc2)c(C(=O)O)c(O)c1CC=C(C)C | -3.97% [at 31.5 µM] | –
COc1cc(Nc2nc3ccccc3nc2NS(=O)(=O)c2cccc(NC(=O)c3ccc(C)c(OC)c3)c2)cc(OC)c1 | -7.94% | –
O=C(O)c1ccc(-n2nc(-c3ccccc3O)nc2-c2ccccc2O)cc1 | 12.3% [at 31.5 µM] | –
CC1(C)CC[C@]2(C(=O)O)CC[C@]3(C)C(=CCC4[C@@]5(C)C[C@@H](O)[C@H](O)C(C)(C)C5CC[C@]43C)C2C1 (stereo partly drawn) | -2.36% [at 20.9 µM] | –
C/C(=C\c1ccc(C(=O)O)cc1)c1ccc2c(c1)C(C)(C)CCC2(C)C | -10.7% | –
Cc1cc(C(C#N)c2ccc(Cl)cc2)c(Cl)cc1NC(=O)c1cc(I)cc(I)c1O (stereo not drawn) | – | 31.6 µM (active)
Cc1cc(C)cc(C(=O)N(C)[C@H](Cc2ccc(-c3ccccc3)cc2)C(=O)N[C@@H](Cc2c[nH]c3ccccc23)C(=O)O)c1 | 0.744% | –
CC(C)=CCCC1(C)C=Cc2c(O)c3c(c(CC=C(C)C)c2O1)OC12C(=CCCC1C(C)(C)O[C@@]2(C/C=C(\C)C(=O)O)C(=O)O)C3=O (stereo partly drawn) | 0.248% | –
O=C(Nc1cc(C(F)(F)F)cc(C(F)(F)F)c1)c1cc(Cl)ccc1O | 0.248% | –
O=C(N/N=C/c1ccc(O)c(O)c1)c1cc2ccccc2cc1O | -8.44% | –
CC(C)=CCc1c2c(c3occ(-c4ccc(O)c(O)c4)c(=O)c3c1O)C=CC(C)(C)O2 | – | 8.91 µM (active)
Cc1cccc(C)c1NS(=O)(=O)c1ccc(NS(=O)(=O)c2ccc3c(c2)OCCO3)cc1 | -20.5% | –
COc1cnc(-c2ccc(Cn3c(CC(C)(C)C(=O)O)c(SC(C)(C)C)c4cc(OC[C@@H]5Cc6ccccc6N5C(C)=O)ccc43)cc2)nc1 | 0.74% [at 31.5 µM] | –
O=C(O)c1ccc2c(ccc3nn(-c4ccc(/C=C/c5ccc(-n6nc7ccc8cc(C(=O)O)ccc8c7n6)cc5[S+](=O)([O-])[O-])c([S+](=O)([O-])[O-])c4)nc32)c1 | 2.1% [at 31.5 µM] | –
CC(C)(O)c1ccccc1CC[C@@H](SCC1(CC(=O)O)CC1)c1cccc(/C=C/c2ccc3ccc(Cl)cc3n2)c1 | 0% | –
